In the library only some 6.6% were active in any assay of this set; here they are far more common.
Mtb FBA inh: inhibitors of M. tuberculosis fructose-bisphosphate aldolase; purified M. tuberculosis FBA, fluorescence read-out; inhibition, % at 1 µM; 360,000 compounds, 2.3% hits; in the data active = inhibition above about 27%;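 also: 0% = vehicle and 100% = reference inhibitor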
Target sequence (P9WQA3 whole entry, looked up): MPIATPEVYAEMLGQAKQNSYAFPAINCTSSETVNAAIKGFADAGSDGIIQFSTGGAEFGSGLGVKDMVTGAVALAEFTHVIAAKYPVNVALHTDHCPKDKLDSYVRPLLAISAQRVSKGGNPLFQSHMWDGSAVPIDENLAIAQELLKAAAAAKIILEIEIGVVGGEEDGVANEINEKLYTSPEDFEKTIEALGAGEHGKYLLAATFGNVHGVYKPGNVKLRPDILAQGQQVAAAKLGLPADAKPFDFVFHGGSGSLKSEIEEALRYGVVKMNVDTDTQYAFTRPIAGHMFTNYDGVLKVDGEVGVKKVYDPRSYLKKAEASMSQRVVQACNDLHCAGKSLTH
BoNT-F LC inh: blocks Botulinum neurotoxin F light chain protease | Multiplex microsphere protease cleavage assay, flow cytometry | inhibition, % at 10 µM | 360,000 compounds, 0.22% hits; in the data active = inhibition above about 35%, passing the limit was not always enough; inconclusive = no clear call, values can overlap the other calls; also: plate controls were buffer without enzyme for full effect and enzyme alone for no effect
Bead autofluor: flagged as autofluorescent in microsphere protease counterscreen. compound autofluorescence counterscreen, microsphere flow cytometry; hits give high values. fluorescence intensity (concentration not given with the values). 360,000 compounds, 3.1% hits. AID 624483; in the data active = fluorescence intensity above about 16000; inconclusive = no clear call, values can overlap the other calls
Anthrax LF inh2: blocks Bacillus anthracis lethal factor protease | multiplex microsphere protease cleavage assay, LF | AID 588501 | 360,000 compounds, 0.12% hits | inhibition, % at 10 µM | P15917; also: plate controls were buffer without enzyme for full effect and enzyme alone for no effect
GDH-TPI counter: GDH-TPI coupled enzyme inhibition counter-screen | GDH-TPI coupled enzyme counterscreen, NADH absorbance | inhibition, % at 4.8 µM | 360,000 compounds, 1.2% hits | AID 588335; in the data active = inhibition above about 30%;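 also: 0% = DMSO wells and 100% = wells lacking the enzyme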
BoNT A protease: blocks Botulinum neurotoxin A light chain protease | multiplex microsphere protease substrate cleavage, flow cytometry | inhibition, % at 10 µM | 360,000 compounds, 0.17% hits | AID 588499; also: plate controls were buffer without enzyme for full effect and enzyme alone for no effect
* marks the source's active call; other numbers are inactive results; ? = inconclusive; nt = not tested or not shown; + = active, no number. Rule as the data show it, unless noted: active = inhibition above about 30%; inconclusive = no clear call, values can overlap the other calls; inactive = below that.

SMILES	Mtb FBA inh	BoNT-F LC inh	Bead autofluor	Anthrax LF inh2	GDH-TPI counter	BoNT A protease
O=c1c(O)c(-c2cc(O)c(O)c(O)c2)oc2cc(O)cc(O)c12	-2.7	-20.0	5846	-12.2	32.4*	-2.6
CCn1cc(C(=O)NNC(=O)c2ccc(Cl)cc2)c(=O)c2ccc(C)nc21	1.6	3.6	4295	3.3	5.0	1.4
CCCc1cc(=O)oc2c(C)c(OCC(=O)NC3CCN(Cc4ccccc4)CC3)ccc12	5.4	-1.2	4506	-2.8	7.6	0.5
O=C(CSc1ncccn1)N1CCC(Cc2ccccc2)CC1	0.6	-6.3	4824	-1.2	3.1	-0.9
Cc1cc(C)n(Cc2ccc(NC(=O)c3c([N+](=O)[O-])c(C)nn3C)cc2)n1	0.1	4.4	21819*	-2.2	1.9	3.5
CC(=O)c1cccc(-c2ccnc3c2CC(C(=O)Nc2ccc(C(C)C)cc2)O3)c1 (stereo unspecified)	0.5	-26.3	2920	-7.1	11.0	-1.3
Cc1cccc(N(C)S(=O)(=O)c2c[nH]c3ccc([N+](=O)[O-])cc23)c1	-2.1	2.2	5154	-0.4	8.9	0.1
Cc1ccc(-c2nc(CS(=O)CC(=O)NCCCN3CCN(Cc4ccccc4)CC3)c(C)o2)cc1 (stereo unspecified)	0.3	-1.7	4535	0.3	5.5	-0.1
O=C(NN=Cc1ccccc1OC(F)F)c1ccc(NS(=O)(=O)c2cccs2)cc1	-3.9	-6.4	6176	2.6	32.2*	-3.7
CC(=O)c1sc(Nc2ccccn2)nc1C	2.1	8.8	4429	1.6	47.0*	0.7
C[C@@H]1CN([C@@H](C)CO)C(=O)CCCn2nncc2CO[C@H]1CN(C)C(=O)Nc1ccccc1F	0.6	-5.9	3794	2.2	0.0	-0.3
COCCCNc1oc(/C=C/c2ccccc2)nc1C#N	nt	?	4110	3.8	30.5	-1.6
COc1ccc(C2Nc3ccccc3C(=O)N2NS(=O)(=O)c2ccccc2)cc1OC (stereo unspecified)	12.0	-3.5	4258	-8.4	1.8	-0.1
COc1ccc([C@@H]2[C@@H](C)N(c3ccccc3)c3ccccc3C(=O)N2Cc2ccccc2)cc1	4.6	3.1	3858	-2.6	0.9	-0.5
Cc1ccc(C)c(S(=O)(=O)NCc2ccc(C(=O)NCc3ccco3)cc2)c1	4.9	?	3811	-4.2	-3.5	-0.3
COC(=O)CCSc1nc(N2CCOCC2)c2c(c1C#N)CC(C)(C)OC2	1.3	-0.8	3249	3.5	5.7	1.6
CCS(=O)(=O)Nc1ccc(-c2nc3cccnc3s2)cc1	+	-5.8	5975	-6.1	23.9	0.4
Cc1ccc(OCCCC(=O)NCc2ccco2)cc1	-2.2	8.4	20751*	-1.7	-1.2	6.2
CCOC(=O)N1CCN(S(=O)(=O)c2ccc(OC)c(OC)c2)CC1	3.1	-6.6	25529*	-0.8	8.9	-2.9
CC(C)[C@H](NC(=O)c1c(F)cccc1F)C(=O)Nc1cccc(Br)c1	-3.8	-8.0	3981	-11.3	0.0	-4.5
Cc1cc(C(=O)NC(C)C2CCCO2)cs1 (stereo unspecified)	-2.8	-2.7	16328*	-1.4	8.9	?
O=C(CSc1nc2ccccc2c(=O)n1CCC(=O)N1CCCCC1)NCc1ccccc1	0.3	-0.9	23326*	-2.5	2.4	?
Cc1cc(N(CCCl)CCCl)ccc1C=NNC(=O)Cc1cc(=O)oc2cc(O)ccc12	168.8*	-6.4	2934	-7.8	59.0*	-0.4
CCN1C(=O)[C@H]2[C@@H](c3ccc(C(F)(F)F)cc3)N[C@]3(CCCN(Cc4ccco4)C3=O)[C@H]2C1=O	-1.1	-6.5	2902	-7.8	8.5	-0.1
Cc1ccc(S(=O)(=O)N2CCN(C(=O)c3cc4c(C)nn(-c5ccccc5C)c4s3)CC2)cc1	-1.4	-10.4	2572	1.7	12.5	-0.4
SMILES	Mtb FBA inh	BoNT-F LC inh	Bead autofluor	Anthrax LF inh2	GDH-TPI counter	BoNT A protease
O=S(=O)(/N=C(/c1ccccc1)N1CCCCC1)c1ccccc1	1.4	1.3	2636	1.5	-4.1	-0.1
CCOC(=O)CC(=O)CSCC(=O)Nc1ccc(C)cc1	-5.4	-0.4	22826*	-0.1	-14.8	1.9
CC1(C)CC(=O)c2sc(NC(=O)CN3C(=O)CCC3=O)nc2C1	3.0	-2.8	5138	-1.2	31.8*	-0.1
CN(C)c1ccc(CN(C(=O)C2COc3ccccc3O2)C2CCS(=O)(=O)C2)cc1 (stereo unspecified)	3.9	0.4	19479*	-4.1	-3.5	-0.4
COc1ccccc1NC(=O)CSc1nc2n[nH]c(C)c2c(=N)n1-c1ccccc1Cl	-3.4	-3.5	22575*	-0.8	-1.2	-0.8
O=C1CC(c2cccs2)c2cc3c(cc2N1)OCO3 (stereo unspecified)	0.0	-8.1	23380*	-1.5	15.8	-3.0
CCOc1ccc(OCCNC(=O)c2cc(C3CC3)nc3c2cnn3C(C)C)cc1	-4.6	12.0	6187	0.0	-2.8	4.0
O=C(NC1CCCCC1)C(c1cccnc1)N(C(=O)CCl)c1ccccc1Cl (stereo unspecified)	2.7	38.3*	2741	-0.9	2.2	4.4
Cc1ccc(-c2nc(C#N)c(N3CCCCC3)o2)cc1	137.1*	-5.2	5617	-7.7	13.9	-0.6
COCCNC(=O)c1c(NC(=O)c2ccc(Br)o2)n(Cc2ccccc2)c2nc3ccccc3nc12	26.8	-0.5	3089	10.7	26.7	35.3*
CN(Cc1ccccc1)C(=O)c1csc([C@H]2C[C@H](O)[C@@H](CO)O2)n1	-0.7	1.4	3546	4.4	5.3	-0.3
CCn1c(=S)[nH]c2cc(C(=O)OC)ccc2c1=O	-5.7	-1.8	6493	3.2	6.4	0.0
O=C(OCCc1ccccc1)c1cc(O)c(O)c(O)c1	-0.7	-0.8	4043	-0.7	4.3	0.0
CCS(=O)(=O)Nc1cccc(C2=NN(S(=O)(=O)c3ccccc3)C(c3cccs3)C2)c1 (stereo unspecified)	-2.3	-3.9	22079*	0.0	2.5	-2.4
COc1cccc(-n2nnc3c(=O)n(Cc4ccc(Br)cc4)cnc32)c1	-2.2	-6.0	21527*	-3.6	-9.3	-4.6
Cc1c(CC(=O)NCCCC(=O)O)c(=O)oc2cc3occ(-c4ccccc4)c3cc12	4.0	1.7	2974	-8.0	16.7	1.3
CCc1n[nH]c(=S)n1/N=C/c1ccc(N(CC)CC)cc1	-5.4	-1.8	4529	-0.6	47.6*	0.2
Cc1ccc(C)n1Cc1ccc(C(=O)O)cc1	-1.0	2.7	24761*	-2.3	4.2	-4.3
COc1cccc(/C=c2/s/c(=C(\C#N)C(=O)N3CCOCC3)n(-c3ccccc3)c2=O)c1	0.6	4.7	20549*	-6.8	6.8	?
COc1ccc(-n2c(SCC(=O)Nc3ccc(C(=O)O)cc3)nnc2-c2cccs2)cc1	-7.0	4.6	4464	3.5	-1.9	0.1
Cc1c(C)c2c(OCC(=O)NCC3CCC(C(=O)O)CC3)cc3c(c2oc1=O)CCC(C)(C)O3 (stereo unspecified)	120.1*	4.5	5570	-7.9	7.6	0.2
COc1cccc(NC(=O)c2ccc3snnc3c2)c1	1.4	-5.5	2936	-7.3	-8.7	-0.5
COc1ccc(NC(=O)CN(c2ccccc2F)S(=O)(=O)c2ccc(C)cc2)cc1	-1.2	?	2780	-4.9	14.0	-3.7
CCOC(=O)c1cnc(-n2cc(C)cn2)nc1Nc1ccccc1OCC	3.7	-2.8	23982*	-1.0	-10.2	-1.7
CN(C(=O)Nc1ccccc1)C1CCCCC1	0.5	3.6	5352	-7.7	4.8	-1.4
